Consider 20 molecules from PubChem BioAssay (NCI).

A short description of experiment [1]: NCI Yeast Anticancer Drug Screen. Data for the rad50 strain (AID 155).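 Also: 0% = growth of vehicle-only cultures of the same strain.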 Particulars: S. cerevisiae rad50 strain growth inhibition; at 50.0 µM; hits give high values. In a few lines: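 Inhibition values express reduced yeast growth in compound-treated cultures relative to vehicle-treated controls.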
Experiment [2] is described as follows: NCI Yeast Anticancer Drug Screen. Data for the mec2-1 strain (AID 157). Particulars: S. cerevisiae mec2-1 strain, at 50.0 µM, hits give high values. Put shortly: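 Readout is yeast growth inhibition, normalised to vehicle-treated controls, in the mec2-1 strain exposed to compound.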
Experiment [3] is described as follows: NCI Yeast Anticancer Drug Screen. Data for the sgs1 mgt1 strain (AID 161).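 Also: 0% = growth of cultures given vehicle only.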 Particulars: S. cerevisiae sgs1 mgt1 strain, at 50.0 µM, hits give high values. Put shortly:
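Percent growth inhibition was derived by comparing compound-exposed mutant yeast with vehicle-exposed cultures. The strain carries alterations in DNA damage repair.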

The nature of experiment [4]: NCI Yeast Anticancer Drug Screen. Data for the cln2 rad14 strain (AID 165).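 Also: 0% = growth equal to vehicle treated cultures.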 Particulars: S. cerevisiae cln2 rad14 strain, at 50.0 µM, hits give high values. Put shortly: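 Relative to vehicle controls, growth inhibition of compound-treated cln2 rad14 yeast was recorded.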
Experiment [5] is described as follows: NCI Yeast Anticancer Drug Screen. Data for the bub3 strain (AID 167). The conditions noted are these: S. cerevisiae bub3 mutant strain, at 50.0 µM, hits give high values. In a few lines:
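Steps: expose the mutant yeast strain to compound; grow alongside vehicle-treated cultures; measure growth; express inhibition against the vehicle cultures.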

A short description of experiment [6]: NCI Yeast Anticancer Drug Screen. Data for the mlh1 rad18 strain (AID 175). The conditions noted are these: S. cerevisiae mlh1 rad18 strain growth inhibition; at 50.0 µM; hits give high values. Put shortly: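 Test agents were incubated with a yeast strain of defined genotype (DNA damage repair defect). Inhibition of growth was derived by comparison with vehicle-exposed cultures.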

Each structure is given as a SMILES string. Compounds without any hit were thinned out: in the full panel of roughly 79,000, 15% have a hit. Unmarked numbers belong to inactive results. Activity calls are given as the source filed them. Rule as the data show it: active = growth inhibition above about 70%; inactive = the rest.

Regarding `Cc1cc2c(C(C)C)c(O)c(O)c(C=NCc3ccc(Br)cc3)c2c(O)c1-c1c(C)cc2c(C(C)C)c(O)c(O)c(C=NCc3ccc(Br)cc3)c2c1O`, the growth inhibition in experiment [1] is -5.6%; in experiment [2] it was 1.6%; in experiment [3] it was 26.6%; in experiment [4], -22.1%; in experiment [5], -9.15%; in experiment [6], 27.8%.
As to `CCOC(=O)C1(C(=O)OCC)CC(CCC#N)(CCC#N)C(=O)C(CCC#N)(CCC#N)C1`, the growth inhibition in experiment [1] was -2.15%; in experiment [2], -5.5%; in experiment [3], 1.55%; in experiment [4], -3.1%; in experiment [5] it was -11.4%; in experiment [6], -26.8%.
Take `COC(=O)C(CC1=C(O)Nc2ccccc2N1)/C(=N/NC(N)=O)C(=O)Nc1ccccc1C` (stereo not given): the growth inhibition in experiment [1] is 11.4%; in experiment [2], 9%; in experiment [3], 13.6%; in experiment [4], -17.6%; in experiment [5], -5.5%; in experiment [6], -46.4%.
In the case of `OC(Cc1cccc(=S)[nH]1)(c1ccccc1)c1ccccc1`, the growth inhibition in experiment [1] is -7.35%; in experiment [2] it was -7.25%; in experiment [3], -9.25%; in experiment [4] it was -37.9%; in experiment [5], -1.8%; in experiment [6], -26.3%.
With `Cn1nc(-c2ccccc2)c(C(=O)/C=C/c2ccc(F)cc2)c(N2CCOCC2)c1=O`, the growth inhibition in experiment [1] is -34.9%; in experiment [2], -34%; in experiment [3], -54.8%; in experiment [4], 5.9%; in experiment [5], -21.6%; in experiment [6] it was -15.8%.
In the case of `c1ccc2c(c1)Nc1nsnc1N2`, the growth inhibition in experiment [1] is 3.8%; in experiment [2], -9.4%; in experiment [3], -6%; in experiment [4], 13.8%; in experiment [5] it was 13.2%; in experiment [6], 2.25%.
As to `CCCCCP(=O)(CCCCC)C1CCCC1`, the growth inhibition is -0.6% in experiment [1]; 11.2% in experiment [2]; -2.3% in experiment [3]; 1.75% in experiment [4]; 49.1% in experiment [5]; -0.65% in experiment [6].
For the molecule `Cn1c(=O)n2n(c1=O)[C@@H](c1ccccc1)[C@H]2c1ccccc1`, the growth inhibition is 29.8% in experiment [1]; -45.4% in experiment [2]; -9.85% in experiment [3]; -5.85% in experiment [4]; 20.2% in experiment [5]; -59.3% in experiment [6].
On to `CCOC(=O)NNC(N)=O`, for which the growth inhibition is -2.8% in experiment [1]; -19.2% in experiment [2]; -18% in experiment [3]; -22.1% in experiment [4]; 1.8% in experiment [5]; -10.5% in experiment [6].
For `COC(=O)C(O)(C(=O)OC)C1=C(N)C(=O)c2ccccc2C1=O`, the growth inhibition in experiment [1] is 28.9%; in experiment [2], 17.1%; in experiment [3] it was 17.8%; in experiment [4], -5.4%; in experiment [5] it was 40.8%; in experiment [6], 28.3%.
For the molecule `COc1cccc(NC(=S)NNC(=S)NNc2ccccc2)c1`, the growth inhibition was 59.4% in experiment [1]; 60.2% in experiment [2]; 70.3% (active) in experiment [3]; 43% in experiment [4]; 65.2% in experiment [5]; 63.6% in experiment [6].
Regarding `CCc1cccc(C(C)C)c1NC(=O)/C(=N\NC(N)=O)C(C(=O)OC)c1cnc2ccccc2n1` (stereo not given), the growth inhibition was 19.8% in experiment [1]; 29.8% in experiment [2]; 1.15% in experiment [3]; 11.1% in experiment [4]; 26.1% in experiment [5]; 21.4% in experiment [6].
In the case of `O=[N+]([O-])c1ccc(CN(Cc2ccc([N+](=O)[O-])cc2)c2ccc3c(c2)C(O)c2ccccc2-3)cc1` (stereo not given), the growth inhibition in experiment [1] is 9.95%; in experiment [2], 1%; in experiment [3] it was 7.8%; in experiment [4] it was 7.85%; in experiment [5], 1.8%; in experiment [6] it was 12.2%.
Take `COc1ccc(N2C(=O)C3c4[nH]c5ccccc5c4C4CCC(C(C)(C)C)CC4C3C2=O)cc1OC` (stereo not given): the growth inhibition in experiment [1] was 46.8%; in experiment [2] it was 18.4%; in experiment [3], 14.8%; in experiment [4], -3.4%; in experiment [5] it was 44.2%; in experiment [6] it was 38.1%.
Turning to `Clc1ccccc1CSc1cnnc(SCc2ccccc2Cl)c1SCc1ccccc1Cl`, the growth inhibition in experiment [1] was -0.1%; in experiment [2], 13.3%; in experiment [3] it was 6.4%; in experiment [4], 22.9%; in experiment [5], 10.7%; in experiment [6], 27.6%.
As for `Cc1nc(=S)c2cnn(-c3ccccc3)c2[nH]1`, the growth inhibition in experiment [1] is -15.4%; in experiment [2], -21.2%; in experiment [3] it was -3.9%; in experiment [4], -57.2%; in experiment [5] it was -27.1%; in experiment [6], -0.6%.
As to `O=C(O)COc1cccc([N+](=O)[O-])c1`, the growth inhibition was 3% in experiment [1]; -10.3% in experiment [2]; -9.9% in experiment [3]; -62.5% in experiment [4]; -5% in experiment [5]; -17.4% in experiment [6].
As to `Cc1cc(=O)[nH]c(NN2C(Cl)C(=O)C2c2cccc(Cl)c2)n1` (stereo not given), the growth inhibition in experiment [1] was -5.85%; in experiment [2] it was -34.1%; in experiment [3], -9.4%; in experiment [4], 2.6%; in experiment [5] it was -10.5%; in experiment [6] it was -33%.
Consider `O=C(NN(C(=O)c1ccc([N+](=O)[O-])cc1)c1ccccc1)c1ccc([N+](=O)[O-])cc1`, for which the growth inhibition in experiment [1] is 3.1%; in experiment [2] it was 14.2%; in experiment [3], 14.1%; in experiment [4], 21.4%; in experiment [5], 12.8%; in experiment [6], 13.2%.
`CC(CN1CCCC1)OC(=O)C(c1ccccc1)C1CCCC1` (stereo not given): the growth inhibition in experiment [1] was 6.15%; in experiment [2] it was -20.9%; in experiment [3], 20.1%; in experiment [4], -50.2%; in experiment [5], -4.85%; in experiment [6], -14.2%.
